Test results published in PubChem BioAssay (NCATS).
Results filed as inconclusive are left out. The source made the active and inactive calls. The call rests on the fitted dose curve; in most records, active means well fitted curve in the direction sought with a large enough effect in the signal ratio, with a control signal flat (not every such curve was filed as active); inconclusive means small, poorly fitted or top-dose-only effect, or effect the other way, or a change in a side signal; inactive means no such curve, though single readings can be large or run the other way; the % refers to the signal ratio.

Target: Peroxisome proliferator-activated receptor gamma (Homo sapiens) (UniProt P37231)
Assay: qHTS assay for small molecule agonists of peroxisome proliferator-activated receptor gamma signaling (AID 588536)
Settings: HEK293 PPARg-UAS-bla, beta-lactamase ratio, 16 h, percent of rosiglitazone response, DMSO as zero; series mostly up to 76.7 µM
Source text: NIH Chemical Genomics Center [NCGC] U.S. Environmental Protection Agency [EPA] National Institutes of Environmental Health Sciences [NIEHS] National Toxicology Program [NTP] NCGC Assay Overview The Peroxisome proliferator-activated receptors (PPARs) are lipid-activated transcription factors of the nuclear receptor superfamily with three distinct subtypes namely PPAR alpha, PPAR delta (also called PPAR beta) and PPAR gamma. All these subtypes heterodimerizes with Retinoid X receptor (RXR) and these heterodimers regulate transcription of various genes. PPAR-gamma (glitazone receptor) agonists have been used in the treatment of type 2 diabetes and dyslipidaemia. It is involved in the regulation of glucose and lipid metabolism. PPAR-gamma activates certain genes like Paraoxonase 1 which is responsible for hydrolyzing organophosphates. PPAR-gamma agonists may also be therapeutically important in the treatment of coronary artery disease, obesity and cancer and atherosclerosis.
NCGC Assay Protocol Summary Using a beta-lactamase reporter-gene under control of Peroxisome Proliferator-Activated-gamma (PPAR-gamma) response element, a cell-based assay [GeneBLAzer PPAR-gamma-UAS-bla assay developed by Invitrogen] was used to measure PPAR-gamma ligands signaling. GeneBLAzer PPAR-gamma-UAS-bla-HEK293 cells were used with assay medium containing 1% charcoal/dextran treated FBS. The assay was performed in clear bottom black Greiner 1536-well plates. Rosiglitazone was used in the screen as the positive control. Library compounds were measured for their ability to stimulate the reporter gene activity. Compounds were screened in a titration series in 1536-well format. The fluorescence intensity (405 nm excitation, 460/530 nm emission) was measured using an EnVision plate reader. Data was normalized relative to Rosiglitazone control (2 uM, 100%), and DMSO only wells (basal, 0%). Concentration-response titration points for each compound were fitted to the Hill equation yielding concentrations of half-maximal stimulation (EC50) and maximal response (efficacy) values. qHTS protocol for PPAR-gamma beta-lactamase assay in agonist mode [Step] [Parameter] [Value] [Description] 1. Reagent; 6 uL; 3000 cells/well 2. Incubation; 37 C for 6 - 6.5 hrs 3. Compounds; 23 nL; 0.59 nM to 92 uM 4. Controls (Rosiglitazone); 23 nL, - One column with dose response, start 19 uM, 1:3 dilutions in duplicates - Final concentrations of 2 uM and 0.5 uM in two columns 5. Incubation; 37 C for 16 hrs 6. Detection reagent; 1 uL of CCF4-dye 7. Incubation; RT for 2 hrs 8. Detection; Fluorescence; Envision plate reader

Sequence of Peroxisome proliferator-activated receptor gamma (Homo sapiens) (P37231 whole entry, looked up): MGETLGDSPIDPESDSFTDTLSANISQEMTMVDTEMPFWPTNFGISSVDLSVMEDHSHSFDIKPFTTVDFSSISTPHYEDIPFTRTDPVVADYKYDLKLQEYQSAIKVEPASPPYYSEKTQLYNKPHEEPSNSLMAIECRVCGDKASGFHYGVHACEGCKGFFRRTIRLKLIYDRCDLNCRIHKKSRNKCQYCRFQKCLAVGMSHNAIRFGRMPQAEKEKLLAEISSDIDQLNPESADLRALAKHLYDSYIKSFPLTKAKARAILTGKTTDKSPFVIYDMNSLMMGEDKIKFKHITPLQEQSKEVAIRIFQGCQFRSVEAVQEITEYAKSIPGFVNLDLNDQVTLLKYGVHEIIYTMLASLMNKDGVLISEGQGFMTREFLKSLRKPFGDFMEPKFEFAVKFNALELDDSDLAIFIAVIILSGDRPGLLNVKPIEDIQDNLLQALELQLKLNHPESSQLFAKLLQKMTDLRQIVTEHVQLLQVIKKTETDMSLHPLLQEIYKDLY

| SMILES | outcome |
| --- | --- |
| C[C@H]1C(=O)O[C@@H]2CCN3CC=C(COC(=O)[C@](C)(O)[C@]1(C)O)[C@H]23 | inactive |
| C[C@@H]1C[C@@H]([C@H](O)CC2CC(=O)NC(=O)C2)C(=O)[C@@H](C)C1 | inactive |
| COP(=O)(OC)OC=C(Cl)Cl | inactive |
| Oc1c(Br)cc(Br)cc1Br | inactive |
| COCC(=O)N(c1c(C)cccc1C)C(C)C(=O)OC (stereo not given) | inactive |
| COP(=S)(OC)Oc1ccc(Sc2ccc(OP(=S)(OC)OC)cc2)cc1 | inactive |
| CCNc1nc(Cl)nc(NCC)n1 | inactive |
| CCCCCCCCC(=O)NCc1ccc(O)c(OC)c1 | inactive |
| O=C(NC(=O)c1c(F)cccc1F)Nc1cc(Cl)c(OC(F)(F)C(F)C(F)(F)F)cc1Cl (stereo not given) | inactive |
| O=c1n(Cl)c(=O)n(Cl)c(=O)n1Cl | inactive |
